Source: PubChem BioAssay
Most compounds without a hit are left out; they make up all but 1.2% or so of the library.
USP1 inh: inhibitors of human USP1/UAF1 deubiquitinase. Potency, µM (series often up to 57.1 µM), for inactives: at the top dose activity change, negative = inhibition, most hits filed as inhibitors. recombinant USP1/UAF1, Ub-Rhodamine cleavage fluorescence. 390,000 tested, 0.23% active. AID 743255. O94782; further: on the % scale 0 is the no-effect control and ±100 the full control effect; nearly all actives have a fitted effect of over 60% in size
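1 nM enzyme complex + cpd, 15 min RT; start with Ub-Rho 150nM final; kinetic fluorescence ex 480/em 540, 6 reads q60 s. Buffer 50mM HEPES pH 7.8, 0.5mM EDTA, 0.1 mg/ml BSA, 1mM TCEP, 0.01% Tween-20.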
EPAC2 agonist: EPAC2 (human) agonism | Potency, µM (series often up to 154 µM), for the others: top-dose activation, usual class: activators | 360,000 tested, 0.079% active | Q8WZA2 | AID 720711 | EPAC2 activation, biochemical qHTS; response scale: 100% = 6.5 mM cAMP response; further: nearly all actives have a fitted effect of over 50% in size
Target sequence (Q8WZA2 whole entry, looked up): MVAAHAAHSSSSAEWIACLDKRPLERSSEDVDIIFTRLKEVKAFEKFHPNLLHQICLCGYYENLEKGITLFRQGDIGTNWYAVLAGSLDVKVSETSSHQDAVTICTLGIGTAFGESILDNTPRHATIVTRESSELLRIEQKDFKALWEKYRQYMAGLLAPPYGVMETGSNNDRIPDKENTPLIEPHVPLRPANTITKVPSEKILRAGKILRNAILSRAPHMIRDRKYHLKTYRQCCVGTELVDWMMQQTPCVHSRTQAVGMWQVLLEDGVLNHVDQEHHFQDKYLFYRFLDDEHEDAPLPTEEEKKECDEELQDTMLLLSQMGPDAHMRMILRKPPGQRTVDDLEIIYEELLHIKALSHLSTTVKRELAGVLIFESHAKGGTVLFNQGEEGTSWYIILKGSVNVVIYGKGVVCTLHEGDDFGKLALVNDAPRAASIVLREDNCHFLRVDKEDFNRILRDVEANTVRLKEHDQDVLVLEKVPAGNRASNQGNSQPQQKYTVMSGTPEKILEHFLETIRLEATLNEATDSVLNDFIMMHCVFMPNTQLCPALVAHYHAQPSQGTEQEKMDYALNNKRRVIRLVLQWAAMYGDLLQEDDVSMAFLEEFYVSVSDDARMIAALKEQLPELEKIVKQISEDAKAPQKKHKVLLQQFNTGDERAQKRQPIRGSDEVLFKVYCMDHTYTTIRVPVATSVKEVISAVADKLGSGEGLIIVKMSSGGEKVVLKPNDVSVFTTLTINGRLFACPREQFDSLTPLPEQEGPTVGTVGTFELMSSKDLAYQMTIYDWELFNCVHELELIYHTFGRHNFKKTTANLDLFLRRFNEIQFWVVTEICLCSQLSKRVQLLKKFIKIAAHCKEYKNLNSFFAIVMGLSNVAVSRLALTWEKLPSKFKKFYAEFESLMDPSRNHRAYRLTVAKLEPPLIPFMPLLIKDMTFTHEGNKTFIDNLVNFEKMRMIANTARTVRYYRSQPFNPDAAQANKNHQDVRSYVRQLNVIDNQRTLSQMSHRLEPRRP
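Nucleotide exchange monitored as fluorescence drop when BODIPY-GDP leaves Rap1B. Reaction: 100 nM EPAC2, 250 nM RAP1B-BODIPY-GDP, 50 uM GDP, room temperature, kinetic read over 30 min. Activity expressed relative to 6.5 mM cAMP.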
EPAC1 antag: EPAC1 (human) antagonism; Potency, µM (series often up to 115 µM), for inactives: at the top dose activity change, negative = inhibition, hits mostly inhibitors; O95398; AID 720709; EPAC1 GEF assay, Rap1b-BODIPY-GDP exchange fluorescence; 360,000 tested, 0.14% active;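 further: plate controls were vehicle for no effect and positive control for full effect; nearly all actives have a fitted effect of over 50% in size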
VDR inhibitor: vitamin D3 receptor (human) inhibition | P11473 | VDR-SRC2-3 peptide fluorescence polarization, 2 h | Potency, µM, for inactives: max response, negative = inhibition, usual class: inhibitors | 400,000 tested, 0.93% active | AID 504847; further: on the % scale 0 is the no-effect control and ±100 the full control effect
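FP read-out; VDR + SRC2-3 coactivator peptide; 23 nl compound by pintool; 2 h RT incubation; reagents held at 4 deg C, protected from light.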
EPAC2 antag: antagonists of human EPAC2 | EPAC2 GEF exchange of Rap1B-BODIPY-GDP, fluorescence | Potency, µM (highest dose often 114 µM), without a hit: top-dose activity, negative = inhibition, actives largely listed as inhibitors | 360,000 tested, 0.18% active; further: on the % scale 0 is the no-effect control and ±100 the full control effect; nearly all actives have a fitted effect of over 45% in size
EPAC1 ag: EPAC1 (human) agonism; O95398; EPAC1 agonist qHTS, biochemical assay; response scale: 100% = response to 6.5 mM cAMP; Potency, µM (highest dose often 154 µM), inactives show at the top dose activation, most hits filed as activators; 360,000 tested, 0.073% active; AID 720707; further: nearly all actives have a fitted effect of over 60% in size
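Normalized to 6.5 mM cAMP, activity reflects EPAC1-catalysed release of BODIPY-GDP from Rap1B, followed kinetically over 30 min at 480 nm excitation, 540 nm emission. Reaction contained 100 nM EPAC1, 250 nM Rap1B-BODIPY-GDP, 50 uM GDP.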
The depositor's hits bear a star; ? = inconclusive; . = no result given; ! = not confirmed by another sample. The call rests on the fitted dose curve; in most records, active means well fitted curve in the direction sought with a large enough effect; inconclusive means small, poorly fitted or top-dose-only effect, or another doubt; inactive means no such curve, though single readings can be large; an effect the other way counts as inactive or inconclusive. Potency means the concentration at half of the fitted maximal effect.

SMILES | USP1 inh | EPAC2 agonist | EPAC1 antag | VDR inhibitor | EPAC2 antag | EPAC1 ag
CC(=O)Nc1nc(=S)ss1 | -15% | 7% | -4% | 45µM* | -2% | 8%
CCSc1ccccc1C(=O)n1nnc2ccccc21 | -8% | 4% | -5% | 50µM* | -5% | 8%
COc1cc2c(C(=O)N3CCN(c4ccc(C)cc4)C(C)C3)cn(CC(C)C)c(=O)c2cc1OC (stereo unspecified) | -18% | . | . | -14% | . | .
S=C(NCc1ccccc1)NNc1nc2ccccc2[nH]1 | -13% | 3% | -2% | 25µM* | -10% | 12%
CC1CCN(c2ccc(-c3nc(C(C)C)no3)cc2[N+](=O)[O-])CC1 | -13% | . | . | 16% | . | .
CC(C)[C@@H](CC(=O)N[C@@H]1CCNC[C@H]1C(=O)N[C@H](CC(=O)N[C@@H](CCC(=O)O)CC(=O)O)Cc1c[nH]c2ccccc12)NC(=O)C[C@H](CO)NC(=O)[C@@H]1CNCC[C@H]1N | . | . | . | 11% | . | .
CC(C)C[C@@H](CC(=O)N[C@H](CC(=O)N[C@@H]1CCCC[C@H]1C(=O)N[C@H](CC(=O)N[C@@H](CCC(=O)O)CC(=O)O)CC(C)C)C(C)C)NC(=O)[C@@H]1CNCC[C@H]1N | . | . | . | -2% | . | .
CC(C)(C)C(=O)/C(C#N)=C/c1cccs1 | -3% | 1% | -11% | -9% | -8% | 14%
CN(CC(=O)Nc1cccc(Cl)c1)S(=O)(=O)c1ccc2c(c1)n(C)c(=O)c(=O)n2C | 5% | -3% | ? | 79µM* | -8% | -7%
N#Cc1c(C(F)(F)F)cc(-c2ccccc2)[nH]c1=O | -20% | 4% | 1% | 2% | 6% | 4%
CCOC(=O)c1c(C)n(C)c2ccc(O)c(CN3CCC(C)CC3)c12 | 6% | -3% | -17% | 89µM* | -3% | 6%
CC(=O)OCCN(C)c1cc(SC(C)C)c2nonc2c1[N+](=O)[O-] | -23% | 2% | -8% | ? | -2% | 10%
O=C1c2ccccc2S(=O)(=O)c2cc(N3CCC4(CC3)OCCO4)ccc21 | -27% | 112µM* | 2% | 2% | 11% | 8%
COc1cc(OC)c(-c2cc(C(=O)O)ccc2OC)c(OC)c1 | -6% | -6% | 89µM* | -11% | 0% | -16%
O=C(O)c1ccc(-n2c(/C=C\c3ccc(O)cc3)nc3ccccc3c2=O)cc1 | -22% | . | . | -1% | . | .
Cc1ccc(S(=O)c2ccc([N+](=O)[O-])c3nonc23)cc1 (stereo unspecified) | 16µM* | 29% | ? | . | 50µM* | 8%
CCCN1CCc2nc(N3CCN(c4ncccn4)CC3)ncc2C1 | -26% | . | . | 21% | . | .
O=C(N/N=C/c1ccc(N2CCOCC2)o1)c1cccc(C(F)(F)F)c1 | -14% | 11% | -22% | 25µM* | -3% | 14%
O=C(Nc1cc(S(=O)(=O)N2CCCCC2)ccc1Cl)c1ccccc1NS(=O)(=O)c1ccc(F)cc1 | -17% | -10% | 50µM* | -2% | -17% | 0%
O=C1CCN2C=Nc3cccc4ccc1c2c34 | 28µM* | 89µM* | 297% | -16% | 284% | 63µM*
O=C(c1cnccn1)N1CCC2(CCCN(c3cccc(-c4ccccc4)c3)C2)CC1 | . | . | . | 35µM* | . | .
NC(=O)C1CC2(NC(=O)NC2=O)c2cc(F)ccc2O1 (stereo unspecified) | . | . | . | 12% | . | .
CCOc1cc(CNc2ccc(O)cc2)cc(Cl)c1OCc1ccccc1 | 28µM* | . | . | -6% | . | .
N#CC(C#N)=Cc1cc2ccccc2nc1N1CCCCC1 | -23% | 23% | ? | 71µM* | ? | -4%
COc1cccc(NC(=O)c2ccc3nc(Cc4ccccc4)oc3c2)c1 | ? | . | . | -6% | . | .
SMILES | USP1 inh | EPAC2 agonist | EPAC1 antag | VDR inhibitor | EPAC2 antag | EPAC1 ag
CC(C)CC(CSc1ccc(Br)cc1)N1CCN(C)CCC1=O (stereo unspecified) | . | . | . | -21% | . | .
O=C(O)c1cccc(NC2=C(N3CCOCC3)C(=O)c3ccccc3C2=O)c1 | 32µM* | -1% | -15% | 71µM* | -6% | 1%
O=C(COc1cccnc1[N+](=O)[O-])c1ccc(Cl)s1 | -20% | 4% | ? | 50µM* | -1% | 8%
Cc1ccc(CN2CCCn3nc(C(=O)NCc4ccc(N(C)C)cc4)cc3C2=O)cc1 | 6% | . | . | 7% | . | .
CC(C)Nc1oc(-c2ccccc2)nc1-c1cccc2ccccc12 | . | . | . | 0% | . | .
O=S(=O)(c1ccc(OC(F)(F)F)cc1)N1CCN(c2nc(-c3cccs3)nc3ccccc23)CC1 | . | . | . | -10% | . | .
Clc1ccccc1C(c1ccccc1)(c1ccccc1)n1ccnc1 | -17% | 20% | -4% | ? | 14µM* | 5%
N#C/C(=C\c1cccs1)C(=O)c1ccccc1Cl | -28% | 1% | -14% | 35µM* | 0% | 7%
CN1CCN(C(c2ccc(C(F)(F)F)cc2)c2ccc3cccnc3c2O)CC1 (stereo unspecified) | -15% | 9% | ? | 32µM* | -11% | -5%
CCS(=O)(=O)c1ccc2oc(Nc3cc(C)cc(C)c3)nc2c1 | -21% | 2% | 3% | 0% | -4% | 9%
Cc1cc(Br)c2c(c1)[C@](O)(c1cn(C)c3ccccc13)C(=O)N2C | . | 5% | -8% | . | 22µM* | 3%
CCOc1ccc2c(c1)C(NC(C)=O)C(=O)N2CCN1CCOCC1 (stereo unspecified) | -19% | 2% | ? | 79µM* | -18% | 8%
C=C(C(=O)c1ccccc1)C(C)C(=C)C(=O)c1ccccc1 | -15% | 22% | -11% | 79µM* | -11% | 15%
Cc1cccc(CNc2ncnc3ccc(-c4ccoc4)cc23)c1 | . | 28% | 3% | 20µM*! | -17% | -3%
CCOC(=O)c1cc2c(=O)n3ccccc3nc2n(Cc2ccco2)c1=NC(=O)c1cccc(OC)c1 | 32% | -14% | -18% | 1% | -11% | 4%
COc1cc(C(=O)ON=C2C(C)=CC(=O)C=C2C)cc(OC)c1OC | -12% | -4% | 12% | 89µM* | 8% | -6%
CCOc1ccc(N2C(=O)C(Cl)=C(N3CCOCC3)C2=O)cc1 | -18% | 4% | 2% | 28µM* | -5% | 6%
S=c1nc2c(n[nH]1)c1ccccc1n2CCc1ccccc1 | -5% | 0% | -13% | 79µM* | -1% | 4%
CCOc1cccc(CNn2cnnc2)c1OCc1ccccc1Cl | -2% | 0% | 7% | -10% | -1% | 5%
O=C(/C=C/c1ccccc1)CCN1CCCCC1 | -5% | 11% | -1% | 28µM* | 17% | -8%
CCCCc1c(-c2ccccc2F)ncn1CCc1ccccc1OC | . | 16% | -15% | . | 42µM* | -7%
CCOc1ccc(N=Nc2ccc(O)c3ncccc23)cc1 | -31% | 2% | 7% | -3% | 4% | 1%
